# Experimental data from PubChem BioAssay AID623911 (Vanderbilt High Throughput Screening Facility, 2012).
# The whole screen tested about 2,100 compounds, of which about 770 (37%) were called active.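 Rule for the calls: active = by-eye trace score of 1 for enhancers or -1 for inhibitors, so actives lie on both sides (some results past the limit were not filed as active); inactive = score 0, or 3 fluorescent, or 4 baseline rise.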 This is one part of the list.
# Biological target: G protein-activated inward rectifier potassium channel 2 (Homo sapiens) + G protein-activated inward rectifier potassium channel 1 (Homo sapiens) (UniProt P48051+P48549)
# Test: GIRK1/2 thallium flux modulators, retest, confirmation, cell-based, HEK293 rmGlu8/hGIRK1/2, FluoZin-2 (AID 623911)
# Settings: HEK293 rmGlu8/hGIRK1/2, thallium flux FluoZin-2; actives lie on both sides; glutamate co-added at its EC20 level
# Chain of G protein-activated inward rectifier potassium channel 2 (Homo sapiens) + G protein-activated inward rectifier potassium channel 1 (Homo sapiens) (P48051 whole entry, looked up): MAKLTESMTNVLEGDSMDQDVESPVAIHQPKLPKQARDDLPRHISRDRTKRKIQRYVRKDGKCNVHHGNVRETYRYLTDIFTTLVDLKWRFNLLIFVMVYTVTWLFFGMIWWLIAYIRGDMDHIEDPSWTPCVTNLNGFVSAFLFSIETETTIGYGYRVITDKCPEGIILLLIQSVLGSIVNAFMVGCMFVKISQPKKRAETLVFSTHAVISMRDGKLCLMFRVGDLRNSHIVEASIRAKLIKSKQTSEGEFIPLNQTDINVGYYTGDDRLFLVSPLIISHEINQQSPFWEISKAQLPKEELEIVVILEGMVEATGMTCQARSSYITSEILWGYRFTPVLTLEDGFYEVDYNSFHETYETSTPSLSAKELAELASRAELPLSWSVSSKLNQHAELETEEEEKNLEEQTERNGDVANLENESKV
# Chain of G protein-activated inward rectifier potassium channel 2 (Homo sapiens) + G protein-activated inward rectifier potassium channel 1 (Homo sapiens) (P48549 whole entry, looked up): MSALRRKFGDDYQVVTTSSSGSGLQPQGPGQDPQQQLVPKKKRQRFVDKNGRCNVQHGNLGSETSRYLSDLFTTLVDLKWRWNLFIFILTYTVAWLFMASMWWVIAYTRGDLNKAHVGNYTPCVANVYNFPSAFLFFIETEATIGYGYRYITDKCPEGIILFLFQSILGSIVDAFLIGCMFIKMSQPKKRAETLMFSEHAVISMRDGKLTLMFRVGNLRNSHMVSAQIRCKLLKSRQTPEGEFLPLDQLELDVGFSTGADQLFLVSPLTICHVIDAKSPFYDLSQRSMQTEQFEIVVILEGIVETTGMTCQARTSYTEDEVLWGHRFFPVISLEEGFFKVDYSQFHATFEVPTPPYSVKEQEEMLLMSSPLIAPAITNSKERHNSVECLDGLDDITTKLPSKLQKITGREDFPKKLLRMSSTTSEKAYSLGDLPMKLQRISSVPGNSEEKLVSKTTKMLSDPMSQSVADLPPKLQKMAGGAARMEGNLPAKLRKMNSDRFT
row,SMILES,manual score
1,NC(=O)c1ccc(Cc2ncc(C(F)(F)F)cc2Cl)s1,0 (inactive)
2,CCOc1ccccc1NC(=O)CSc1nnc(-c2ccco2)n1Cc1ccco1,0 (inactive)
3,COc1ccc2cc(C(=O)Nc3ccccc3)sc(=O)c2c1OC,0 (inactive)
4,Cc1ccc(-c2[nH]nc3c2C(c2ccoc2)C(C#N)=C(N)O3)cc1C (stereo not given),0 (inactive)
5,O=C(C1CCC(Cn2c(=S)[nH]c3ccccc3c2=O)CC1)N1CCN(c2ccccc2)CC1 (stereo not given),0 (inactive)
6,CCN(Cc1ccccc1)C(c1ccccn1)c1nnnn1C1CCCCC1 (stereo not given),-1 (active)
7,CN(Cc1ccccc1)C(=S)NC(=O)c1ccc(-c2ccccc2)cc1,0 (inactive)
8,CCS(=O)(=O)Nc1ccc(-c2nnc(SCC(=O)c3ccc(NC(C)=O)c(OC)c3)o2)cc1,0 (inactive)
9,CN(C)Cc1c(O)ccc2occ(C(O)c3ccccc3)c12 (stereo not given),-1 (active)
10,CCCCCn1nc(-c2ccccc2)c2nc3ccccc3nc21,3 (inactive)
11,O=C1c2cccc3c(O)ccc(c23)C(=O)N1Cc1ccccc1,3 (inactive)
12,COC(=O)CSC1=NS(=O)(=O)c2ccccc21,-1 (active)
13,O=C(O)C1C2C=CC(C2)C1C(=O)NCCc1cccc(Cl)c1 (stereo not given),0.5 (inactive)
14,COc1ccccc1N(C)S(=O)(=O)c1ccc(C(=O)N(CC(N)=O)C(C)C)cc1,0 (inactive)
15,O=C(Nc1ccc(Br)cc1)C1CCC(=O)N1Cc1ccccc1Cl (stereo not given),0 (inactive)
16,COc1ccc(C(=O)Nc2ccccc2)cc1S(=O)(=O)Nc1cc(C)on1,0 (inactive)
17,O=C(Oc1c(Cl)cc(Cl)c2cccnc12)c1cccc([N+](=O)[O-])c1,1 (active)
18,CN1CCN(C(=S)NC(=O)/C=C/c2cccc3ccccc23)CC1,0 (inactive)
19,COc1ccc(C(=O)NC(=S)N(Cc2ccccc2)Cc2ccccc2)cc1,1 (active)
20,CN1CCN(Cc2cccc(Oc3ccc(Cl)cc3)c2)CC1,0 (inactive)
21,CCC(CC)c1nnc(NC(=O)c2ccc3ccccc3n2)s1,0 (inactive)
22,COc1ccc(NC(=S)SC)cc1OC,0 (inactive)
23,COc1cc(NC(=O)Cc2cccs2)cc(OC)c1,1 (active)
24,C/C(=N\O)C(C)NC(=O)c1ccccc1 (stereo not given),-0.5 (inactive)
25,CCCCn1c(SC(C)C(N)=O)nc2cc(C(=O)OC)ccc2c1=O (stereo not given),0 (inactive)
26,Cc1ccc(C)c(Nc2c([N+](=O)[O-])cc(C(=O)N3CC(=O)Nc4ccccc43)cc2[N+](=O)[O-])c1,0 (inactive)
27,CCn1c(O)c(N=NC(=O)CNc2cccc(C)c2)c2ccccc21,0 (inactive)

row,SMILES,manual score
1,CN1/C(=C\C=C2/C(=O)Oc3ccccc3C2=O)C(C)(C)c2ccccc21,3 (inactive)
2,Cn1c(=O)c2c(nc3sccn32)n(C)c1=O,0 (inactive)
3,CCSc1nnc(NC(=O)c2nn(C(C)C)c(=O)c3ccccc23)s1,0 (inactive)
4,CCOC(=O)c1cccc(NC(=O)CSc2nnc(-c3cccnc3)n2C)c1,0 (inactive)
5,CCCCn1c(SCc2nc(N)nc(Nc3ccccc3C)n2)nc2ccccc2c1=O,0 (inactive)
6,O=C(CNC(=S)NC(=O)c1ccco1)c1ccccc1,1 (active)
7,Cc1ccccc1C(=O)Nc1ccccc1C(=O)N/N=C\c1ccco1,1 (active)
8,CCN(CC)CCCNC(=O)c1cc(-c2ccc(Cl)c(Cl)c2)on1,-1 (active)
9,CCCCN(Cc1ccccc1)S(=O)(=O)c1ccc2[nH]c(=O)oc2c1,0 (inactive)
10,CCOC(=O)C(CC)Sc1nnc(COc2ccc(C)cc2)n1-c1ccccc1 (stereo not given),-1 (active)
11,CC(C)CC(NS(=O)(=O)c1ccc2c(c1)oc(=O)n2C)C(=O)NC1CCCc2ccccc21 (stereo not given),0 (inactive)
12,Cc1cc(C)n(CC(=O)O)n1,0 (inactive)
13,CC(C)Sc1oc(-c2ccco2)nc1S(=O)(=O)c1ccccc1,-1 (active)
14,O=C(c1cc2nc(-c3ccccc3)cc(-c3ccccc3)n2n1)N1CCN(C(=O)c2ccco2)CC1,0 (inactive)
15,Cc1cc(C)c(NC(=O)c2ccc(S(=O)(=O)N(C)C)cc2)c(C)n1,0 (inactive)
16,C#CC(CO)N(CCN(Cc1ccccc1)C(C#C)CO)Cc1ccccc1 (stereo not given),-1 (active)
17,Cc1cc(NC(=O)CSc2nc3ccsc3c(=O)n2NC(=O)c2ccccc2)no1,0 (inactive)
18,COCCCN1C(=O)C(=O)/C(=C(/O)c2ccc(C)cc2)C1c1ccccc1 (stereo not given),0 (inactive)
19,Cc1csc(NC(=O)C(Cc2ccccc2)n2cccc2)n1 (stereo not given),0 (inactive)
20,CCOc1ccccc1Nc1nnc(Cc2ccccc2Cl)c(=O)[nH]1,1 (active)
21,COc1cc(/C=C2/C(=O)N=C(N)N2C)cc(OC)c1OC,0 (inactive)
22,Cc1nc(SC2CCOC2=O)c2c(C)c(C)sc2n1 (stereo not given),1 (active)
23,CC1(C)NC(=O)NC2(C)NC(=O)NC(C)(C)C12 (stereo not given),0 (inactive)
24,O=C1Nc2cc(S(=O)(=O)N3CCCC3)ccc2N2CCCC12 (stereo not given),0 (inactive)
25,C/C(CC(O)c1ccc2ccccc2n1)=N/O (stereo not given),0 (inactive)
26,COC(=O)c1sccc1NC(=O)CSc1ccccc1NS(=O)(=O)c1cc(Cl)ccc1Cl,0 (inactive)
27,O=C(NC(=S)Nc1ccc(N2CCOCC2)c(Cl)c1)c1cncc(Br)c1,1 (active)

row,SMILES,manual score
1,Cc1cccc(NC(=S)NNC(=O)c2csc3c2CCC(C)C3)c1 (stereo not given),1 (active)
2,COc1ccccc1C1=Nn2c(nnc2C2CCCCC2)SC1,-1 (active)
3,Cc1ccc(-c2cc(-c3n[nH]c(=S)o3)c3ccccc3n2)cc1,0 (inactive)
4,CCC/C(=N/NC(=O)c1csc(C)c1C)c1ccc(Cl)s1,0 (inactive)
5,COc1ccc(OC)c(C2C(C(=O)c3cc4ccccc4o3)=C(O)C(=O)N2c2cc(C)on2)c1 (stereo not given),0 (inactive)
6,COC(=O)c1sc(NC(=S)NC(=O)c2ccccc2Cl)nc1C,1 (active)
7,O=C(NNc1nc2ccccc2nc1C(F)(F)F)c1ccccc1,1 (active)
8,Cc1ccc(C2CC2C(=O)NNC(=S)Nc2cccc(Cl)c2)cc1 (stereo not given),0 (inactive)
9,COc1ccc(C2c3ccc4ccccc4c3Oc3ncn(CCN4CCOCC4)c(=N)c32)cc1 (stereo not given),-1 (active)
10,COC(=O)CSc1nnc(SCc2ccc(OC)cc2)s1,0 (inactive)
11,CC12CCC(C(=O)N(CSC(=S)N/N=C\c3ccccc3O)C1=O)C2(C)C (stereo not given),1 (active)
12,Cc1cc(C)c2c(c1)/C(=N/NC(=S)Nc1ccc(F)cc1)CCC2,0 (inactive)
13,Cc1oc(-c2ccccc2F)nc1CS(=O)(=O)CC(=O)NCCN(C)C1CCCCC1,-1 (active)
14,Cc1cc(N2CCN(c3ccccc3)CC2)nc(NCc2ccccc2)n1,0 (inactive)
15,C=CCNC(=O)NC(=S)c1ccccc1,0 (inactive)
16,CCCCCCc1cc2cc(-c3nnc(-c4cc(OC)c(OC)c(OC)c4)o3)c(=O)oc2cc1O,3 (inactive)
17,O=C(NC(=S)NCCc1ccccc1)c1ccccc1,0 (inactive)
18,Cc1cccc(NC(=S)N2CCC(C(=O)c3ccc(F)cc3)CC2)c1C,0 (inactive)
19,O=C1OC2(CCCCC2)OC(=O)C1=CNc1nc2ccccc2s1,1 (active)
20,CC(C)c1ccccc1NC(=O)COC(=O)/C=C/c1cccc([N+](=O)[O-])c1,0 (inactive)
21,CCCC(=O)Nc1ccccc1N1CCN(C(=O)c2ccccc2)CC1,-0.5 (inactive)
22,CC1(C)CC(=O)C2=C(C1)OC(/N=C/N1CCOCC1)=C(C#N)C2c1ccccc1 (stereo not given),-1 (active)
23,CCOC(=O)/C(=C\C=C1/Sc2cc(OCC)c(OCC)cc2N1CC)C(C)=O,3 (inactive)
24,O=C(Nc1nnc(-c2ccc3c(c2)CCCC3)o1)c1ccc(Cl)cc1Cl,1 (active)
25,CC(C)OCCCn1c(=S)[nH]c2cc3c(cc2c1=O)OCO3,1 (active)
26,CC1CCN(C(=S)NC(=O)c2ccccc2)CC1,1 (active)
27,O=C(NC(=S)N1CCN(c2ccc(Cl)cc2[N+](=O)[O-])CC1)c1cccs1,1 (active)

row,SMILES,manual score
1,Brc1ccccc1-c1nnc2sc(-c3ccc4c(c3)OCCO4)nn12,-1 (active)
2,CCOc1cc2[nH]c(=S)n(C(C)C)c(=O)c2cc1OCC,1 (active)
3,Cc1ccccc1N=Nc1c(C)[nH]n(C(N)=S)c1=O,1 (active)
4,Cc1ccn2c(NC3CCCCC3)c(C(C)C)nc2c1,-1 (active)
5,O=C(Nc1ccncc1)c1ccc2c(c1)C(=O)N(C1CCCCC1)C2=O,0 (inactive)
6,COc1ccc(-c2nnc(NC(=O)c3ccc(S(=O)(=O)N4CCCc5ccccc54)cc3)o2)cc1,0 (inactive)
7,COc1ccc2nc(N3C(=O)/C(=C/c4ccccc4)NC3=S)sc2c1,1 (active)
8,CCOC(=O)c1c(CNCCN(CC)CC)n(C)c2cc(Br)c(OC)cc12,-1 (active)
9,CS(=O)(=O)N(CC(=O)NCc1ccco1)c1ccc(Cl)c(C(F)(F)F)c1,0 (inactive)
10,CCC(c1nnnn1Cc1ccc(OC)cc1)N(CCCO)Cc1cc2cc3c(cc2[nH]c1=O)OCO3 (stereo not given),0 (inactive)
11,O=C(CN1CCN(Cc2ccccc2)CC1)Nc1cccc(C(F)(F)F)c1,0 (inactive)
12,FC(F)(F)c1cccc(N2CCN(C(=S)NC3CCCCC3)CC2)c1,0 (inactive)
13,O=c1[nH]c2ccccc2n1CCC1CCCCC1,0 (inactive)
14,C=C(C)CNC(=S)Nc1nc2c(cc1C(=O)OCC)CCCC2,1 (active)
15,O=C(c1ccccc1CCc1ccccc1)N1CCN(c2ccccn2)CC1,-1 (active)
16,O=C(NC(=S)Nc1nc2c(ccc3ccccc32)s1)c1cccs1,0.5 (inactive)
17,Cn1ncc2cc(NC(=S)NC(=O)c3ccccc3)ccc21,0 (inactive)
18,COC(=O)c1ccc(C(=O)NC(=S)Nc2nc3c(s2)CCCC3)cc1,1 (active)
19,COc1ccc(-c2nnc(CSc3nc4ccccc4c(=O)n3C)o2)cc1OC,-1 (active)
20,COC(=O)c1ccc(Cl)c(NC(=O)CN2CCN(C)CC2)c1,0 (inactive)
21,COc1ccccc1CNC(=O)c1c(N)n(CCCN2CCOCC2)c2nc3ccccc3nc12,0 (inactive)
22,O=C(/C=C/c1ccccc1)NC(NC(=S)Nc1cccc(Cl)c1)C(Cl)(Cl)Cl (stereo not given),1 (active)
23,COCCCNc1c2c3c(cccc3[nH]c1=O)C(=O)c1ccccc1-2,3 (inactive)
24,CN(C)C(=O)CSc1cccc2cccnc12,0 (inactive)
